{"source": "the supplement of paper PMC6555819"}
{"system": "VDR:RXRa (NR concentration 270 nM, RXRa partner concentration 90 nM)", "experiment": "PBM binding z-score (relative to random genomic background probes); higher = stronger binding; sequences stand for … in GC…GCGATTGACAGCGTAGAATGAAGG", "procedure": "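Protein-binding microarray (Agilent 4x180K custom design, double-stranded 60-nt probes: 5' GC cap, 34-nt variable region, 24-nt constant primer region; full probe sequence given). Purified or IVT nuclear receptor:RXRα heterodimers (3:1 NR:RXRα, mostly 270:90 nM) or homodimers were incubated for 1 h in PBS with 2% milk and no ligand, then detected with Alexa488 antibodies. Fluorescence from o1-orientation probes (~5 replicates averaged) was converted to z-scores against 500 random hg19 background probes. Variable regions are seed direct-repeat (DR0–DR5) sites, all their single-nucleotide variants and half-site ablations.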"}
{"sequence": "TCTCGGAGGACACGAAGCTCAGAGCTTTCCAGAG", "PBM binding z-score": -0.415}
{"sequence": "ATATGTAGGCTATCGGGTCATTCAGTTTGCGCAT", "PBM binding z-score": 4.58}
{"sequence": "GATACAGGGTCAGCTCGAGGCCAGAGTATGGAAA", "PBM binding z-score": 3.61}
{"sequence": "TCTTGTAGATCAACAGGGGGTTAAGAAAGATCGA", "PBM binding z-score": 2.13}
{"sequence": "CTACGAAGGTGAACAAGGTCGTTGATTACTATTC", "PBM binding z-score": 6.15}
{"sequence": "TCATATAGGTAATACAGGTGAAAGCCGGCATCTA", "PBM binding z-score": 1.2}
{"sequence": "ACAGACAAGTGAGTGAAGGTAACTCAGCTGGACG", "PBM binding z-score": -0.435}
{"sequence": "TTACCAAGGTGAGCTGGGGTCGTTGATCCAACTC", "PBM binding z-score": 4.15}
{"sequence": "GCTGCTAGGTCCGGTTGGTCAGCTAACGGGTACG", "PBM binding z-score": -0.965}
{"sequence": "ACTCGGAGGAGAAAGGTCAGAGCTACGCCAGTGA", "PBM binding z-score": 2.16}
{"sequence": "CCTACTGGGCCAAAAAGGTCATTGCTGCCGATAA", "PBM binding z-score": 4.46}
{"sequence": "CGAACTAGGGCATCCAGGACAGTGAATACATTGA", "PBM binding z-score": 0.492}
{"sequence": "TTACCTAGGTGAAGGTCGTTGATCCCTCTGTAGA", "PBM binding z-score": 1.06}
{"sequence": "GTACCAAGGTGAATAGGTCGTTAATGAGTAGGCG", "PBM binding z-score": 0.93}
{"sequence": "TGAATGAGGTTATAAGATCATGGAACGTTGCAAA", "PBM binding z-score": 1.44}
{"sequence": "CTCGAAAGGTCTGTTGAGGTGAGTATACGGATAA", "PBM binding z-score": 0.221}
{"sequence": "TCTAGCAGGCCAGAGGTTCACTCAAGAGGTACGG", "PBM binding z-score": 0.704}
{"sequence": "ATATGTAGATTACATCCGGGTCATTCAGGCTATG", "PBM binding z-score": 3.34}
{"sequence": "CGGACTGGGGCAAGGTTACCATAACGCACAGCCA", "PBM binding z-score": 0.267}
{"sequence": "CGTCCAAGGTCGGCAGGTCAGTGAAAGCGACGTG", "PBM binding z-score": 1.28}
{"sequence": "CAAACTTGGTCAAGGTCAAAGTCGGTTTGTGCCA", "PBM binding z-score": 4.47}
{"sequence": "ATATGTAGGTTAGCTGGGGTCATTCAGACTAGGC", "PBM binding z-score": 6.27}
{"sequence": "AGAATGAGGTTACCAAAAATCAGGGAAACGCTTG", "PBM binding z-score": 1.03}
{"sequence": "TCTAGCAGGCCAGAGGGTTACTCAAGAGGTACGG", "PBM binding z-score": -0.176}
{"sequence": "CATACAGGGTCAGATAGGCCAGAGTAGGGACGGC", "PBM binding z-score": 3.2}
{"sequence": "TGTCAAAGTTCAAAGGTAACGTACGTATCCACAC", "PBM binding z-score": 5.05}
{"sequence": "CCGACTGGGCCATAAGGTTACCATAAGCCAGCCC", "PBM binding z-score": 0.0236}
{"sequence": "ATCGAAATGTCGACGAGGTGAGTATACACCGTTT", "PBM binding z-score": 0.509}
{"sequence": "TCTCGGAGGACATGAAGGTCAGAGCTTTCCAGAG", "PBM binding z-score": 1.77}
{"sequence": "TAGCCTAGGTAATGCGGGCCAGTATAGTGTCGGC", "PBM binding z-score": -0.839}
{"sequence": "CAAACTAGGTCACGGAAGGTCAAAGTCGAATGAC", "PBM binding z-score": 6.69}
{"sequence": "AGAATGAGGTTATTTAGATCAGGGAATTGCGGTC", "PBM binding z-score": 1.88}
{"sequence": "CAAACTAGGTCAAAGGTCAAAGGCGAGCCAACCA", "PBM binding z-score": 6.82}
{"sequence": "CAAACTAGGTGACCGGAAGGTCAAAGTCCGCATG", "PBM binding z-score": 4}
{"sequence": "CCTAGCAGTCCAATCTGGGTCACTCAAGGCTTGA", "PBM binding z-score": 0.794}
{"sequence": "TCTATTAGTCGATTAGGGCAACCGAAACAGCGGA", "PBM binding z-score": 0.568}
{"sequence": "TCAGACAGGTGAAGGTAACTCATGTACGCAGTCG", "PBM binding z-score": 0.532}
{"sequence": "AGAATGAGGTTATACGTATATCAGGGAAGAAAGT", "PBM binding z-score": 1.69}
{"sequence": "CCAGAAAGGTGAGAAGGTAACTCAGCCTCGATTA", "PBM binding z-score": 0.43}
{"sequence": "CCAGACAGGTGAAAGGTAGCTCAGTCTGGTACGC", "PBM binding z-score": -0.089}
